CtBP-E1A blk: blocks the CtBP interaction with E1A | AlphaScreen GST-E1A/His-CtBP binding, 1536-well; stronger effect = lower value | activity change, % (no concentration beside the values) | 340,000 tested, 0.49% active; in the data active = activity change below about -65%; inconclusive = mostly about -30% to -63%
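Homogeneous bead-based format: GST-tagged E1A captured on glutathione donor beads, His-tagged CtBP on nickel acceptor beads; compounds precede bead addition by 2 h at 37 °C.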
VP16 counter: counter-screen for ROR gamma inhibitors: Gal4-VP16 reporter. Drosophila S2 Gal4-VP16 UAS-luciferase, luminescence, 20 h. Potency, µM (highest dose often 53.6 µM), usual class: inhibitors. 310,000 tested, 3.5% active. AID 2546;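 also: Gal4-VP16 expression switched on by copper sulfate through the metallothionein promoter; nearly all actives have a fitted effect of over 50% in size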
RORgamma inh: inhibitors of mouse ROR gamma transcriptional activity; 310,000 tested, 5.4% active; Drosophila S2 Gal4-RORgamma UAS-luciferase reporter, 20 h; AID 2551; Potency, µM (highest dose often 53.6 µM), usual class: inhibitors; P51450; also: nearly all actives have a fitted effect of over 60% in size
Target sequence (P51450 whole entry, looked up, the tested form may be a part): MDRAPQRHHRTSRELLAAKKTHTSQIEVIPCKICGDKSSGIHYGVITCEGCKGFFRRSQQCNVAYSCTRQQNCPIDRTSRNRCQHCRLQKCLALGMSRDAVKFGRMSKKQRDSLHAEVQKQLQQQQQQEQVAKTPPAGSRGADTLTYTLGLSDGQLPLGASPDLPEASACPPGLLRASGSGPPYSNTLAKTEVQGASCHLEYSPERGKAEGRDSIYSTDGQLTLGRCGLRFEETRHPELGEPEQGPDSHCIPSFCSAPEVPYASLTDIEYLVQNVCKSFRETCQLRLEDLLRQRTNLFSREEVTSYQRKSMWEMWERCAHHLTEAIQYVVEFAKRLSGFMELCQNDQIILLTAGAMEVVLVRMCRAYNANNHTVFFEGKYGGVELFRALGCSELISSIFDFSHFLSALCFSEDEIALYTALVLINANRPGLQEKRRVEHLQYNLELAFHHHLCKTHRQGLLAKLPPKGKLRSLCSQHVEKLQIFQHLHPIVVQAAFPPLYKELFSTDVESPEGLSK
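Stable Schneider cell line, Gal4 DNA-binding domain fused to ROR gamma, UAS-luciferase. Cmpd 1 hr RT → CuSO4 700 uM final → 20 hr RT → luciferase reagent 10 min → luminescence.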
PKM2 act: increases activity of human pyruvate kinase M2; P14618; purified PKM2, Kinase-Glo ATP luminescence, activation; response scale: 0% is enzyme alone, no compound; Potency, µM (highest dose often 57.5 µM), actives largely listed as activators; 260,000 tested, 0.34% active; also: nearly all actives have a fitted effect of over 55% in size
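Kinase-Glo luminescence reports ATP generated from ADP (0.1 mM) and PEP (0.5 mM) by purified hPK-M2 after 1 h at room temperature, pH 7.2 imidazole buffer; intermediate enzyme activity allows detecting inhibitors and activators.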
Six1-Eya2 inh: Six1/Eya2 interaction inhibition | activity change, % (concentration not given with the values) | 360,000 tested, 0.56% active | AlphaScreen GST-Six1/His-Eya2 binding, biochemical; stronger effect = lower value | Q15475+O00167 | AID 651725; in the data active = activity change below about -65%; inconclusive = mostly about -30% to -63%
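AlphaScreen luminescence read after one hour at 37 °C in darkness. Pin-transferred compounds met GST-Six1 and His-Eya2 protein (5X stock 250 nM/500 nM) plus glutathione donor and Ni-chelate acceptor beads (5X, 50 ug/mL).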
HeLa viability: counter-screen for pyruvate kinase M2 activators: HeLa cytotoxicity; shares compounds with PKM2 act; HeLa viability, CellTiter-Glo ATP luminescence, 24 h; activity change, negative = cytotoxicity, % at 57.5 µM; 230 tested, under 10 active
A number is an active result; 0 = inactive; ? = inconclusive; - = no result given; [ ] = another dose, or the depositor's remark. In the library only some 5.6% were active in any assay of this set; here they are far more common. Unless noted, calls follow the shape of the dose curve; as a rule, active = well fitted curve in the direction sought with a large enough effect; inconclusive = small, poorly fitted or top-dose-only effect, or another doubt; inactive = no such curve, though single readings can be large; an effect the other way counts as inactive or inconclusive.

SMILES	CtBP-E1A blk	VP16 counter	RORgamma inh	PKM2 act	Six1-Eya2 inh	HeLa viability
COc1cc(C2C3=C(CCCC3=O)Nc3c2c(C)nn3-c2cccc(C)c2)cc(OC)c1O (stereo not drawn)	0	0	0	7.1µM	0	?
COc1ccc(S(=O)(=O)c2ccc(O)cc2)cc1	0	0	0	4.5µM	0	0
CC(C)(C)n1nc2c(c1NC(=O)C1CC(=O)N(c3ccc(Cl)cc3)C1)CS(=O)(=O)C2 (stereo not drawn)	0	0	0	0	0	-
Cn1c2ccsc2c2ncn(Cc3ccccc3F)c(=O)c21	-	-	-	-	-	?
COc1ccccc1NS(=O)(=O)c1cc(NC(=O)CCc2nc3ccccc3c(=O)[nH]2)ccc1C	0	-	-	-	?	-
CC(=O)Nc1cccc(/C(C)=N/NC(=O)c2ccc(Cl)cc2Cl)c1	0	0	0	0	0	-
CC(=O)OCC1=C[C@H]2[C@@H]3C(C)(C)[C@]3(OC(C)=O)C[C@@H](C)[C@]2(O)[C@@H]2C=C(C)C(=O)[C@@]2(O)C1	-	0	0	-	-	-
CC(C)c1ccc(S(=O)(=O)c2cc3cc(Br)ccc3oc2=O)cc1	0	?	0	0.56µM	0	0
Cc1cc(=O)[nH]c2ccc(S(=O)(=O)Nc3ccc(O)cc3)cc12	-	0	?	2.2µM	0	0
CCCCC(=O)Nc1nnc(CCc2ccccc2)s1	-	0	0	0[11.5 µM]	0	-
Oc1ccc(-c2nc(-c3ccc(O)c(O)c3)cs2)cc1	?	0	0	3.2µM	0	0
COC(=O)c1sccc1NC(=O)Cn1nnc(-c2ccccc2C)n1	0	0	?	-	0	-
COc1cccc(OCC(=O)Nc2c3c(nn2-c2ccc(F)cc2)CS(=O)(=O)C3)c1	0	0	0	0	0	-
CNc1c([N+](=O)[O-])cnn1-c1ccc(Cl)cc1	0	0	0	7.9µM	0	0
Cc1cc(Cl)ccc1Oc1ncc(-c2ccc(Cl)cc2)cn1	0	0	0	0	0	-
Cc1cc2c(s1)c1cnn(Cc3cccc(F)c3)c(=O)c1n2C	-	-	-	-	-	0
Cc1cc2c(s1)c1c(n2C)C(=O)N(Cc2ccccc2F)C1	-	-	-	-	-	0
O=C(C1CCC1)N1CCc2cc(S(=O)(=O)Nc3ccc4c(c3)OCO4)ccc21	0	?	?	2.8µM	0	0
O=C(NC(=S)NCC1COc2ccccc2O1)c1ccccc1 (stereo not drawn)	0	0	0	0	0	-
COc1ccc(Nc2cc(C)nc3ncnn23)cc1	0	-	-	-	0	-
Cc1c(O)cnc2nn(-c3ccccc3)c(=N)n12	0	-	-	-	0	-
Cc1cc2c(s1)c1cnn(Cc3cccc(Cl)c3)c(=O)c1n2C	-	-	-	-	-	0
Cc1ccc(S(=O)(=O)NCCC(=O)Nc2ccc(Cl)c(Cl)c2)cc1	0	?	0	0	0	-
O=C(c1cccc(C(F)(F)F)c1)C1CCCN(C(=O)CCCN2CCCC2=O)C1 (stereo not drawn)	-	0	0	0	0	-
CC(=O)c1cc2c(s1)c1cnn(Cc3ccccc3F)c(=O)c1n2C	-	-	-	-	-	0
SMILES	CtBP-E1A blk	VP16 counter	RORgamma inh	PKM2 act	Six1-Eya2 inh	HeLa viability
O=S(=O)(c1cccc(C(F)(F)F)c1)N1CCN(S(=O)(=O)c2ccc3c(c2)OCCO3)CC1	-	-	-	-	-	0
O=C(Cc1cccs1)N1CCCC(c2nc3c(nnn3Cc3cccc(Cl)c3)c(=O)[nH]2)C1 (stereo not drawn)	0	0	0[10 µM]	16µM	0	0
CC(=O)Nc1ccc(CN(C)c2c(C)nc3ccc(C(=O)NCCCn4ccnc4)cn23)cc1	0	-	-	-	0	-
CNC(=O)NC(=O)CSc1ncc(C(F)(F)F)cc1Cl	0	0	0	0.4µM	0	0
O=C(NCc1ccc2c(c1)OCO2)c1ccc(NS(=O)(=O)c2ccc3c(c2)OCCO3)cc1	0	0	?	4.5µM	0	0
O=C(Nc1nc(-c2ccc(Cl)s2)cs1)c1ccco1	0	0	0	0	0	-
O=c1[nH]c(CN2CCN(c3ccc(O)cc3)CC2)nc2scc(-c3ccc(Cl)cc3)c12	0	0	0	2.8µM	?	0
Cc1cc(C)n2nc(SCc3cc(=O)oc4ccc5ccccc5c34)nc2n1	0	0	0	2.8µM	0	0
C/C=C\C=C/C(=O)Nc1cccc(C2=NOC3(C2)C[C@@H](C(N)=O)N(C(=O)/C=C/C=C\C)C3)c1 (stereo partly drawn)	0	0	0	1.4µM	0	0
O=C(NCc1nnc2c(C(F)(F)F)cc(Cl)cn12)c1cccs1	0	0	0	2.8µM	0	0
Cc1cc(C)cc(N2C(=O)CC(Sc3ncn[nH]3)C2=O)c1 (stereo not drawn)	0	?	?	0	0	-
O=S(=O)(NCCCNS(=O)(=O)c1c(F)cccc1F)c1ccc2c(c1)OCCO2	-	-	-	-	-	0
O=C(Nc1ccncc1)Nc1cccc(C(F)(F)F)c1	0	0	?	0	0	-
O=C(/C=C/c1ccco1)NC(=S)Nc1cccc(-c2nc3ccccc3s2)c1	0	-	-	-	0	-
CC1CN(C(=S)Nc2ccc(Br)cc2)CC(C)O1 (stereo not drawn)	0	?	?	0[11.5 µM]	0	-
CCn1cc(CN2CCC(n3nccc3NC(=O)C(OC)c3ccccc3)CC2)cn1 (stereo not drawn)	0	-	-	-	0	-
Cn1c2cc(S(C)=O)sc2c2cnn(Cc3ccccc3F)c(=O)c21 (stereo not drawn)	-	-	-	-	-	0
c1ccc2c(SCc3cn4ccccc4n3)nncc2c1	-	0	0	4.5µM	0	0
CC1CC=CC2C1C(=O)N(Cc1ccccc1)C2c1ccc(F)c(/C=C/c2ccccc2)c1 (stereo not drawn)	-	0	0	-	-	-
CC(C)(CC(=O)O)CC(=O)N1CCN(c2nc3cc(Cl)ccc3s2)CC1	0	0	0	-	0	-
CSc1c(CN2CCN(C)CC2)c2ccccc2n1C	0	-	-	-	0	-
CSCC[C@H](NC(=O)[C@@H]1Cc2ccccc2CN1)C(=O)Nc1ccc2c(c1)OCCO2	0	0	0	-	0	-
O=S(=O)(c1ccccc1)N1CCN(S(=O)(=O)c2ccc3c(c2)OCCO3)CC1	-	-	-	-	-	0
Cc1ccccc1-n1nnnc1SCc1cc(=O)n2ccsc2n1	0	0	?	0.79µM	0	0
Cc1c(NC(=O)COC(=O)c2ccc(Br)o2)c(=O)n(-c2ccccc2)n1C	0	0	0	0	0	-
Cc1ccc(CN2CCN(/N=C/c3ccc(C(=O)O)cc3)CC2)cc1	0	0	0	0	0	-
O=[N+]([O-])c1ccc(NCCCNS(=O)(=O)c2ccccc2)c(Cl)c1	0	0	0	7.9µM	0	0
Cc1ccc(S(=O)(=O)NC(C)C(=O)OCC(=O)N(C)c2ccccc2)cc1 (stereo not drawn)	-	-	-	-	0	-
Cc1c(C(=O)N2CCOCC2)[nH]c2c1C(=O)CC(c1ccccc1Cl)C2 (stereo not drawn)	0	0	0	16µM	0	0
